Compounds with a hit are over-represented: about 2.7% of the library has one in this group of screens.
Nrf2 ARE act = qHTS of Nrf2 Activators. AREc32 ARE-luciferase reporter (MCF7-derived line), luminescence, 24 h. Potency, µM (highest dose often 46.1 µM), for the others: at the highest dose activation, usual class: activators. 0.31% of 410,000 active; further: potency means the concentration at half of the fitted maximal effect; % of control where 0% means no effect; nearly all actives have a fitted effect of over 65% in size
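Cells of the AREc32 ARE-luciferase line are plated in OPTI-MEM containing 5% FBS and left overnight at 37 deg C. Compounds are pinned in, incubation continues 24 hr, and firefly luciferase signal is then measured.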
Nrf2 inh = Nrf2 qHTS screen for inhibitors; A549 ARE-Fluc reporter, luciferase luminescence, 18-24 h; AID 504444, 2011; Potency, µM (series often up to 46 µM), for inactives: top-dose activity change, negative = inhibition, usual class: inhibitors; 2.1% of 360,000 active; further: potency means the concentration at half of the fitted maximal effect; on the % scale 0 is the no-effect control and ±100 the full control effect; nearly all actives have a fitted effect of over 60% in size
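In this cell-based qHTS, ARE-driven firefly luciferase in A549 cells reports Nrf2 activity; the luminescent signal after BugLite lysis is the measured value, with a prior CellTiter-Fluor read for cell health.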
A549 viability = Nrf2 qHTS screen for inhibitors: counterscreen for cytotoxicity | A549 ARE-Fluc cells, CellTiter-Fluor viability, 18-24 h | Potency, µM (highest dose often 46 µM), without a hit: top-dose activity change, negative = cytotoxicity, hits mostly inhibitors | 0.16% of 390,000 active | AID 504648, 2011; further: potency means the concentration at half of the fitted maximal effect; on the % scale 0 is the no-effect control and ±100 the full control effect
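A549 ARE_Fluc cells in 5% FBS OPTI-MEM were exposed to compounds in concentration-response for 18-24 h at 37 deg C. Viability was read by CellTiter-Fluor fluorescence (Ex 405/Em 525) after 30 min, before the luciferase read.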
LDHA block = qHTS assay for inhibitors of human lactate dehydrogenase. 0.15% of 480,000 active. L-lactate dehydrogenase A chain (Homo sapiens), P00338. activity change, % (values are at about 110 or 230 µM). purified LDHA, NADH/diaphorase-resazurin fluorescence; hits give low values; in the data active means activity change below about -30%; inconclusive means mostly about -25% to -30%;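 further: plate controls were DMSO wells for no effect and wells without enzyme for full effect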
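Enzyme activity of human lactate dehydrogenase 5 (2 nM; 0.06 mM NADH, 0.2 mM pyruvate, 5 min, RT) is measured via a resazurin/diaphorase fluorescence readout of residual NADH.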
12-LOX inh = Primary qHTS assay for inhibitors of human arachidonate 12S-lipoxygenase (ALOX12): Round 2. AID 1671190, 2021. 1.1% of 580,000 active. Polyunsaturated fatty acid lipoxygenase ALOX12 (Homo sapiens), P18054. purified 12hLO, xylenol orange hydroperoxide absorbance. Potency, µM (doses to about 108 µM), inactives show top-dose activity change, negative = inhibition, actives largely listed as inhibitors; further: potency means the concentration at half of the fitted maximal effect; on the % scale 0 is the no-effect control and ±100 the full control effect
Target sequence (P18054 whole entry, looked up): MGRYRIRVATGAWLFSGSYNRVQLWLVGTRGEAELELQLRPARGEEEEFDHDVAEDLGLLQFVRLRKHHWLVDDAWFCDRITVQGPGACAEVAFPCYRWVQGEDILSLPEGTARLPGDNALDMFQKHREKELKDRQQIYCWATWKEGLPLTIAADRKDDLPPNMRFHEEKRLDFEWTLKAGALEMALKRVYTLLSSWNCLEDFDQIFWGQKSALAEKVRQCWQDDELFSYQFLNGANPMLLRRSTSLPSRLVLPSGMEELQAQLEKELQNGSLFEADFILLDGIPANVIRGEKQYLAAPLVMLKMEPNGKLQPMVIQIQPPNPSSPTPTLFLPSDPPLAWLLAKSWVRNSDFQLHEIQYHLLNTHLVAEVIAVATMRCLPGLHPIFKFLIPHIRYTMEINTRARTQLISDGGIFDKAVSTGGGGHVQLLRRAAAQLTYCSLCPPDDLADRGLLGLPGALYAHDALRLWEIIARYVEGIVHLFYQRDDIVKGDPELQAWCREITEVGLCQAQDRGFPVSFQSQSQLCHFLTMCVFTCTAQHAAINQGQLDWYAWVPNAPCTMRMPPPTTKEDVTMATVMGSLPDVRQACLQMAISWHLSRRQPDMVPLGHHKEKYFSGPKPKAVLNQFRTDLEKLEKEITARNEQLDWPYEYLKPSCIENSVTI
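Purified human 12hLO at 150 nM in 25 mM Hepes, 0.01% Triton X-100, pH 7.0, preincubated 15 min at room temperature with compound. Reaction started with 40 uM arachidonic acid, 30 min at room temperature. Hydroperoxide measured by Fe-xylenol orange, 573/405 nm absorbance ratio.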
ERG-DNA inh = qHTS for Small Molecule Inhibitors of the ERG Ets/DNA interaction | Transcriptional regulator ERG (Homo sapiens), P11308 | AID 624246, 2012 | 0.028% of 370,000 active | fluorescence polarization, His-ERG Ets domain / labelled DNA | Potency, µM (doses to about 76.9 µM), for the others: at the top dose FP activity, negative = inhibition, most hits filed as inhibitors; active means well fitted inhibition curve with a large enough effect in the polarisation, with a control signal flat; inconclusive means small, poorly fitted or top-dose-only effect, or effect the other way, or a change in a side signal; inactive means no such curve, though single readings can be large or run the other way; the % refers to the polarisation;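 further: polarization taken with two DNA probes labelled with fluorescein and Texas red; potency means the concentration at half of the fitted maximal effect; % of control where 0% means no effect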
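His-tagged ERG Ets domain (1 uM in the protein solution; 300mM KCl, 50mM Tris-HCl, 1mM EDTA, 1mM DTT, pH 7.5) received compound, then a probe mix of 5 nM fluorescein-DNA and 100nM Texas-615-DNA. Fluorescence polarization was read for both dyes.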
* marks the source's active call; other numbers are inactive results. Unless noted, the call rests on the fitted dose curve; in most records, active means well fitted curve in the direction sought with a large enough effect; inconclusive means small, poorly fitted or top-dose-only effect, or another doubt; inactive means no such curve, though single readings can be large; an effect the other way counts as inactive or inconclusive.

For CCc1ccc(NC(=O)c2sc3nc(C)c(Cl)c(C)c3c2N)cc1 the results were Nrf2 ARE act -1%, Nrf2 inh 3.7µM*, A549 viability 3%, LDHA block 3, 12-LOX inh -16% and ERG-DNA inh -4%.
`CCN1CCc2c(OCC(=O)N3N=C(c4cccs4)CC3c3ccc(F)cc3)cccc2C1=O` (stereo not given) gave Nrf2 ARE act 1%, Nrf2 inh 23µM*, A549 viability -22%, LDHA block 0, 12-LOX inh -2% and ERG-DNA inh -9%.
`Cc1ccc(NC(=O)CN2CCc3cc4c(cc3C2C)OCCCO4)cc1` (stereo not given) gave Nrf2 ARE act 0%, Nrf2 inh -20%, A549 viability 4%, LDHA block -3, 12-LOX inh -2% and ERG-DNA inh 4%.
COC(=O)c1c(C)oc2ccc(N(C(=O)c3ccncc3)S(=O)(=O)c3ccc(C)cc3C)cc12 was read as Nrf2 ARE act 3%, Nrf2 inh 6.5µM*, A549 viability inconclusive, LDHA block -3, 12-LOX inh -8% and ERG-DNA inh 5%.
CSc1cccc(Nc2nc(N)c(C(=O)c3ccccc3F)s2)c1 was read as LDHA block 10 and 12-LOX inh -15%.
CC1CN(S(=O)(=O)c2ccc(C(=O)Nc3nnc(-c4ccco4)o3)cc2)CC(C)O1 (stereo not given) was read as Nrf2 ARE act 0%, Nrf2 inh inconclusive, A549 viability -2%, LDHA block 8, 12-LOX inh 4% and ERG-DNA inh -4%.
`O=C(O)/C(=C\c1cccc(F)c1)c1ccc(S(=O)(=O)N2CCCCC2)s1` gave Nrf2 ARE act 0%, Nrf2 inh -10%, A549 viability 0%, LDHA block 0, 12-LOX inh -25% and ERG-DNA inh 0%.
CC(=O)N1c2ccc(S(=O)(=O)N3CCC(C(=O)Nc4ccccn4)CC3)cc2CC1C (stereo not given) was read as Nrf2 ARE act -1%, Nrf2 inh 18µM*, A549 viability -6%, LDHA block -5, 12-LOX inh -3% and ERG-DNA inh -4%.
COc1ccc(CCNC(=O)Cc2c(C)c3ccc(OC)c(C)c3oc2=O)cc1 was read as LDHA block 2 and 12-LOX inh -27%.
COc1ccc(/C=C2/CCc3ccccc3C2=O)cc1OC was read as Nrf2 ARE act inconclusive, Nrf2 inh 23µM*, A549 viability -9%, LDHA block 0, 12-LOX inh -19% and ERG-DNA inh -4%.
Screening Cc1ccc(-n2nnnc2SCC(=O)N2CCc3ccccc3C2)c(C)c1 returned Nrf2 ARE act 0%, Nrf2 inh 16µM*, A549 viability -8%, LDHA block -4, 12-LOX inh -10% and ERG-DNA inh 3%.
For N#Cc1cccc(OCc2cccc3cccnc23)c1 the results were LDHA block 1 and 12-LOX inh inconclusive.
Screening Clc1ccc(C2Cc3ccccc3N2)cc1 (stereo not given) returned LDHA block 3 and 12-LOX inh -26%.
Screening CCn1c(CN2c3ccccc3Sc3ccccc32)n[nH]c1=S returned Nrf2 ARE act 0%, Nrf2 inh -12%, A549 viability 5%, LDHA block -18, 12-LOX inh 8.9µM* and ERG-DNA inh -5%.
Screening CCC(=O)Nc1ccc2oc(-c3cccc(OC)c3)nc2c1 returned LDHA block 6 and 12-LOX inh -5%.
Screening CC(C)c1ccc(C(=O)Nc2ccc(CN3CCOCC3)cc2)cc1 returned Nrf2 ARE act 3%, Nrf2 inh inconclusive, A549 viability 9%, LDHA block -10, 12-LOX inh -5% and ERG-DNA inh 7%.
Screening Cc1ccc(CCC(=O)N(C)Cc2cccs2)cc1 returned LDHA block 2 and 12-LOX inh 18%.
For CN1/C(=C\C(=O)c2cccs2)C(C)(C)c2ccccc21 the results were Nrf2 ARE act 0%, Nrf2 inh 7%, A549 viability -1%, LDHA block -3, 12-LOX inh inconclusive and ERG-DNA inh inconclusive.
For Clc1ccc(SCc2nc(NC3CCCc4ccccc43)c3c4c(sc3n2)CCC4)cc1 (stereo not given) the results were LDHA block 14 and 12-LOX inh inconclusive.
Screening CCOc1ccc(CNC(=O)C2CCN(c3nnc(-n4c(C)ccc4C)s3)CC2)cc1 returned Nrf2 ARE act 6%, Nrf2 inh 15µM*, A549 viability 2%, LDHA block -4, 12-LOX inh -4% and ERG-DNA inh 0%.
`O=C(O)c1cccc2[nH]ccc12` gave LDHA block -8 and 12-LOX inh 18%.
Cc1cc(C(=O)Nc2ccccc2[N+](=O)[O-])cs1 was read as Nrf2 ARE act 11µM*, Nrf2 inh inconclusive, A549 viability -6%, LDHA block -2, 12-LOX inh -13% and ERG-DNA inh 2%.
`C=CCOc1ccc(NC(=O)C(=O)c2c(C)[nH]c3ccccc23)cc1` gave LDHA block -16 and 12-LOX inh inconclusive.
For CC(=O)N(\C=C/C=C/C=C1\Sc2ccccc2C1=O)c1ccccc1 the results were Nrf2 ARE act inconclusive, Nrf2 inh -2%, A549 viability -19%, LDHA block 6, 12-LOX inh 16µM* and ERG-DNA inh 63%.
O=C(Nc1ccccc1)c1ccc(S(=O)(=O)Nc2cccc(O)c2)cc1 was read as Nrf2 ARE act 0%, Nrf2 inh inconclusive, A549 viability -1%, LDHA block -1, 12-LOX inh 90% and ERG-DNA inh -22%.
Screening COc1cc(OC)cc(C(=O)/C(=C\c2ccco2)c2nc3ccccc3o2)c1 returned LDHA block 10 and 12-LOX inh 40µM*.
`O=C(COc1ccc(Cl)cc1Cl)N/N=C/c1ccc[nH]1` gave Nrf2 ARE act 9%, Nrf2 inh 9.2µM*, A549 viability inconclusive, LDHA block -2, 12-LOX inh -12% and ERG-DNA inh -9%.
`CCOC(=O)c1c(-c2ccc(C)o2)csc1NC(=O)CN(C)CC(=O)Nc1ccc(C)cc1` gave Nrf2 ARE act -1%, Nrf2 inh 16µM*, A549 viability -27%, LDHA block 2, 12-LOX inh -12% and ERG-DNA inh -4%.
Screening COc1cc(-n2c(-c3ccccc3)n[nH]c2=S)c(OC)cc1Cl returned Nrf2 ARE act 2%, Nrf2 inh 3%, A549 viability 4%, LDHA block -4, 12-LOX inh 28µM* and ERG-DNA inh -2%.
`Cc1ccc(CCNC(=O)CN2C(=O)CN(C(=O)NCc3ccccc3)c3ccccc32)cc1` gave LDHA block 2 and 12-LOX inh -17%.

Assay outcomes from PubChem BioAssay.
